Shown are actives, neighbours in structure and some others; about 5.7% of the full set was active somewhere.
MPTP block: inhibitors of mitochondrial permeability transition pore; AID 602449; inhibition, % at 10 µM; isolated mouse mitochondria, Ca2+ swelling absorbance, 30 min; hit rate 1.4% among 360,000;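 active means inhibition of 50% or more, scaled per plate between neutral and stimulator controls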;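 further: 0% = DMSO wells given calcium and 100% = 1 mM EGTA wells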
GRIN3A LBD mod: modulates the human NR3A ligand-binding domain; AID 1259313; NR3A LBD differential scanning fluorimetry, Tm shift; 0% = protein alone, 100% = glycine-bound protein; Tm shift relative to glycine control, % at 25 µM; hit rate 2.5% among 340,000;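 active means melting temperature shift of at least 10% of the positive control shift, at one fixed dose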
rCAG RNA binder: binds r(CAG) RNA repeats; r(CAG) RNA repeat, TO-PRO-1 dye displacement fluorescence; inhibition, % at 3 µM; hit rate 1.3% among 370,000; AID 651821;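 active means inhibition above the plate cutoff, the mean of all test compounds on that plate plus 3 SD, cut at about 35% in these data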;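 further: 0% = DMSO alone and 100% = 100 µM mitoxantrone as full dye displacement; higher means more dye released from RNA so lower well fluorescence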
FAS-TE inh: inhibitors of human fatty acid synthase thioesterase domain; P49327; recombinant FAS-TE, OMFH fluorogenic substrate, fluorescence endpoint; inhibition, % at 15 µM; hit rate 0.67% among 360,000; AID 602261;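 active means compounds whose normalised, plate-corrected inhibition of enzyme fluorescence in the single-dose primary screen is 50% or more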;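 further: 0% = DMSO with enzyme and 100% = substrate without enzyme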
Myeloid diff 2: myeloid differentiation induction; hit rate 1% among 360,000; AID 624256; calls only at 10 µM; ER-HoxA9 myeloid progenitors, lysozyme-GFP differentiation, flow cytometry;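 active means normalized GFP-positive differentiation at or above the plate's own cutoff, the solvent-only control mean plus 3 SD; inconclusive means no clear call, values can overlap the other calls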;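 further: cells exposed to compound for four days before flow analysis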
Myeloid diff: myeloid differentiation induction | shares compounds with Myeloid diff 2 | ER-HoxA9 myeloid progenitors, GFP/Mac1 double-positive flow | calls only | hit rate 2% among 2,300;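 active means share of green or green-and-red cells above 9 and 9% in run 1 or 4 and 3% in run 2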
GFP autofluor: flagged as fluorescent in myeloid differentiation counter-screen. hit rate 7.4% among 2,300. shares compounds with Myeloid diff 2. fluorescence response, % (test concentration not listed). ER-HoxA9 myeloid progenitors, no estrogen, GFP autofluorescence flow cytometry; vehicle wells 0%, positive control 100%;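 active means over 5% cells positive for green fluorescent reporter, or over 2% positive for both it and APC stain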;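 further: range taken on the double positive population between DMSO and positive control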
The depositor's hits bear a star; i = inactive; ? = inconclusive; / = not tested or not shown; + = active, no number.

SMILES	MPTP block	GRIN3A LBD mod	rCAG RNA binder	FAS-TE inh	Myeloid diff 2	Myeloid diff	GFP autofluor
CCc1c(N)nc(N)nc1Nc1ccc(C)c(C)c1	2	1	2	-9	i	i	1
COc1ccccc1/C=N/NC(=O)c1ccc(NC(=O)c2ccccc2Br)cc1	0	-25	4	2	i	/	/
Cc1ccc(-n2c(SCC(=O)N/N=C/c3c(C)nn(-c4ccccc4)c3C)nc3ccccc3c2=O)cc1	0	0	10	-1	i	/	/
COCCCn1c(SCC(=O)OC2CCCCC2)nnc1-c1cccs1	0	-2	-5	-4	i	i	0
CN(C)c1ccc(C=C2SC(=S)NC2=O)cc1	3	2	1	-85	+	i	0
C=CCOC(=O)c1[nH]c2c(c1C)C(=O)CC(c1ccco1)C2 (configuration not stated)	/	-2	/	/	/	/	/
Nc1cc(Nc2ccccc2)ccn1	-2	0	2	-10	+	i	2
CN1/C(=C/C(=S)NC(=O)C2CCC2)C(C)(C)c2ccccc21	0	2	-2	4	i	i	3
COc1ccc(C(=O)Nn2cnc3scc(-c4cccs4)c3c2=O)c(O)c1	5	-3	24	11	i	i	0
CCC(C)N(C(=O)Cn1nnc2ccccc21)C(C(=O)NCc1ccco1)c1cccc(OC)c1 (configuration not stated)	1	-1	-4	-1	i	i	0
Cc1cccc(Cn2cc(COC(=O)NCCc3ccccc3)nn2)c1	/	/	-1	/	/	/	/
O=C(CSc1nc2ccc([N+](=O)[O-])cc2s1)c1ccc2ccccc2c1	2	-7	10	0	i	/	/
CC(=O)c1c(C)[nH]c(C(=O)OCC(=O)Nc2cccc(S(=O)(=O)N(C)C)c2)c1C	-1	-8	4	-2	i	/	/
Nc1ccc(NC(=O)c2ccccc2)c2c1C(=O)c1ccccc1C2=O	2	-1	5	2	i	i	0
O=[N+]([O-])c1cc([N+](=O)[O-])c2nonc2c1Nc1ccccc1O	14	1	4	-4	+	i	4
COc1ccc(Br)c(-c2nc(CS(=O)(=O)c3ccc(F)cc3)no2)c1	3	0	-5	26	i	i	0
Cc1noc(C)c1S(=O)(=O)Nc1ccc2c(c1)C(=O)N([C@H](C)CO)C[C@H](C)[C@@H](CN(C)C(=O)CCCN(C)C)OCCCC[C@@H](C)O2	-1	/	2	-2	i	i	0
COc1cc(COCC(O)CN2CCN(CCN3C(=O)c4cccc5cccc(c45)C3=O)CC2)cc(OC)c1OC (configuration not stated)	3	-1	-6	-9	+	i	1
CCCCN(C(=O)c1ccncc1)c1c(N)n(CCC)c(=O)[nH]c1=O	1	1	2	-5	i	/	/
S=C(Nc1ccc(Cl)cc1)c1nc2ccccc2s1	1	-1	8	12	i	/	/
COc1ccc(NC(=O)c2sccc2SCc2cccc(C(F)(F)F)c2)cc1	1	3	-3	32	i	i	0
CC(=O)c1ccc(NC(=S)NC(=O)/C=C/c2ccccc2)cc1	2	4	-2	0	i	/	/
CSc1ccccc1C(=O)NC1CCCC1	0	1	-1	-5	i	i	0
Fc1ccc(Cn2ccc3ccc(-c4ccc5ccn(Cc6ccccc6)c5c4)cc32)cc1	/	/	17	/	/	/	/
N#Cc1ccccc1NC(=O)CC1CCCCC1	0	-3	-1	-2	i	/	/
COC(=O)Cc1ccc(NC(=S)NCCO)cc1	-1	3	-1	-3	i	/	/
OC[C@@H]1CN(Cc2ccccc2)C[C@H](n2cnc3c(NCc4ccco4)ncnc32)O1	2	/	5	-5	+	i	0
CCO[C@@H]1OC(C(=O)NCc2ccccc2)=C[C@H](c2csc3ccccc23)[C@H]1CCCO	-1	-30	-1	13	i	i	0
O=C1c2cccc3c(N4CCCCC4)ccc(c23)C(=O)N1c1cccc(O)c1	2	-12	-24	-78	+	i	0

High-throughput results as filed in PubChem.
